Laboratory results reported in PubChem BioAssay (NCATS).
Records with an inconclusive call do not appear. Active and inactive are the calls of the source. Calls come from the whole dose curve; as a rule, active = well fitted cell-killing curve with a large enough effect; inconclusive = small, poorly fitted or top-dose-only effect, or effect the other way; inactive = no such curve, though single readings can be large or run the other way.

Columns and labels:
[1] = Quantitative High-Throughput drug screen in 47 multiple myeloma cell lines against the NCATS MIPE library collection: MM1R_ATCC cell viability assay (AID 1918981); conditions: MM1R multiple myeloma cells, CellTiter-Glo viability, 48 h; series mostly up to 45.8 µM; note: nearly all actives have a fitted effect of over 35% in size
How it was run: (§1)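 500 cells/well per myeloma line exposed to pinned MIPE 4.0 compounds for 48 h at 37 °C, 5% CO2. Viability read as ATP by CellTiter-Glo luminescence, normalised to DMSO-only (100%) and media-only (0%) wells.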

[2] = Quantitative High-Throughput drug screen in 47 multiple myeloma cell lines against the NCATS MIPE library collection: LP1_DSMZ cell viability assay (AID 1918982); conditions: LP1 myeloma viability, CellTiter-Glo ATP luminescence, 48 h; series mostly up to 45.8 µM; note: nearly all actives have a fitted effect of over 35% in size
How it was run: as §1

[3] = Quantitative High-Throughput drug screen in 47 multiple myeloma cell lines against the NCATS MIPE library collection: KMS28PE_JCRB cell viability assay (AID 1918983); conditions: KMS28PE multiple myeloma viability, CellTiter-Glo ATP, 48 h; series mostly up to 45.8 µM; note: nearly all actives have a fitted effect of over 35% in size
How it was run: as §1

[4] = Quantitative High-Throughput drug screen in 47 multiple myeloma cell lines against the NCATS MIPE library collection: KMS34_JCRB cell viability assay (AID 1918985); conditions: KMS34 myeloma viability, CellTiter-Glo ATP luminescence, 48 h; series mostly up to 45.8 µM; note: nearly all actives have a fitted effect of over 40% in size
How it was run: as §1

[5] = Quantitative High-Throughput drug screen in 47 multiple myeloma cell lines against the NCATS MIPE library collection: OPM1_PLB cell viability assay (AID 1918989); conditions: CellTiter-Glo, 48 h; series mostly up to 45.8 µM; note: nearly all actives have a fitted effect of over 40% in size
How it was run: as §1

[6] = Quantitative High-Throughput drug screen in 47 multiple myeloma cell lines against the NCATS MIPE library collection: XG1_PLB cell viability assay (AID 1919866); conditions: CellTiter-Glo ATP, 48 h; series mostly up to 45.8 µM; note: nearly all actives have a fitted effect of over 35% in size
How it was run: as §1

[7] = Quantitative High-Throughput drug screen in 47 multiple myeloma cell lines against the NCATS MIPE library collection: VP6_DJ cell viability assay (AID 1919867); conditions: ATP luminescence, 48 h; series mostly up to 45.8 µM; note: nearly all actives have a fitted effect of over 40% in size
How it was run: as §1

[8] = Quantitative High-Throughput drug screen in 47 multiple myeloma cell lines against the NCATS MIPE library collection: PCM6_Riken cell viability assay (AID 1919870); conditions: CellTiter-Glo ATP, 48 h; series mostly up to 45.8 µM; note: nearly all actives have a fitted effect of over 30% in size
How it was run: as §1

[9] = Quantitative High-Throughput drug screen in 47 multiple myeloma cell lines against the NCATS MIPE library collection: RPMI8226_ATCC cell viability assay (AID 1919871); conditions: RPMI8226 myeloma viability, CellTiter-Glo ATP luminescence, 48 h; series mostly up to 45.8 µM; note: nearly all actives have a fitted effect of over 30% in size
How it was run: as §1

[10] = Quantitative High-Throughput drug screen in 47 multiple myeloma cell lines against the NCATS MIPE library collection: OPM2_DSMZ cell viability assay (AID 1919872); conditions: OPM2 myeloma viability, CellTiter-Glo ATP luminescence, 48 h; series mostly up to 45.8 µM; note: nearly all actives have a fitted effect of over 30% in size
How it was run: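 We plated 500 myeloma cells per well, pinned in MIPE 4.0 compounds, and incubated for 48 hours at 37C. ATP was then quantified with CellTiter-Glo, with DMSO and media-only wells defining 100% and 0%.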

[11] = Quantitative High-Throughput drug screen in 47 multiple myeloma cell lines against the NCATS MIPE library collection: KMS11_JCRBsus cell viability assay (AID 1919873); conditions: KMS11 myeloma viability, CellTiter-Glo ATP luminescence, 48 h; series mostly up to 45.8 µM; note: nearly all actives have a fitted effect of over 50% in size
How it was run: as §1

[12] = Quantitative High-Throughput drug screen in 47 multiple myeloma cell lines against the NCATS MIPE library collection: KMS28BM_JCRB cell viability assay (AID 1919874); conditions: CellTiter-Glo ATP, 48 h; series mostly up to 45.8 µM; note: nearly all actives have a fitted effect of over 35% in size
How it was run: as §1

[13] = Quantitative High-Throughput drug screen in 47 multiple myeloma cell lines against the NCATS MIPE library collection: L363_DSMZ cell viability assay (AID 1918984); conditions: L363 myeloma viability, CellTiter-Glo ATP luminescence, 48 h; series mostly up to 45.8 µM; note: nearly all actives have a fitted effect of over 40% in size
How it was run: as §1

[14] = Quantitative High-Throughput drug screen in 47 multiple myeloma cell lines against the NCATS MIPE library collection: OCIMY7_PLB cell viability assay (AID 1918987); conditions: OCI-MY7 myeloma viability, CellTiter-Glo ATP, 48 h; viability (% of DMSO): at 45.8 µM (top of the series); note: nearly all actives have a fitted effect of over 65% in size
How it was run: as §1

[15] = Quantitative High-Throughput drug screen in 47 multiple myeloma cell lines against the NCATS MIPE library collection: SKMM1_PLB cell viability assay (AID 1919863); conditions: SKMM1 myeloma viability, CellTiter-Glo ATP, 48 h; viability: hits give low values; note: nearly all actives have a fitted effect of over 35% in size
How it was run: as §1

[16] = Quantitative High-Throughput drug screen in 47 multiple myeloma cell lines against the NCATS MIPE library collection: UTMC2_PLB cell viability assay (AID 1919868); conditions: CellTiter-Glo ATP luminescence, 48 h; viability (% of DMSO control): at 45.8 µM (top of the series); note: nearly all actives have a fitted effect of over 55% in size
How it was run: as §1

[17] = Quantitative High-Throughput drug screen in 47 multiple myeloma cell lines against the NCATS MIPE library collection: PE2_PLB cell viability assay (AID 1919869); conditions: PE2_PLB myeloma cells viability, ATP luminescence, 48 h; series mostly up to 45.8 µM; note: nearly all actives have a fitted effect of over 35% in size
How it was run: as §1

[18] = Quantitative High-Throughput drug screen in 47 multiple myeloma cell lines against the NCATS MIPE library collection: OCIMY5_PLB cell viability assay (AID 1918988); conditions: OCI-MY5 myeloma viability, ATP luminescence, 48 h; series mostly up to 45.8 µM; note: nearly all actives have a fitted effect of over 65% in size
How it was run: as §1

[19] = Quantitative High-Throughput drug screen in 47 multiple myeloma cell lines against the NCATS MIPE library collection: XG6_PLB cell viability assay (AID 1919865); conditions: XG6 myeloma viability, CellTiter-Glo ATP luminescence, 48 h; series mostly up to 45.8 µM; note: nearly all actives have a fitted effect of over 40% in size
How it was run: as §1

[20] = Quantitative High-Throughput drug screen in 47 multiple myeloma cell lines against the NCATS MIPE library collection: U266_ATCC cell viability assay (AID 1919864); conditions: U266 myeloma viability, CellTiter-Glo ATP luminescence, 48 h; series mostly up to 45.8 µM; note: nearly all actives have a fitted effect of over 35% in size
How it was run: as §1
Potency is the fitted concentration of half-maximal effect.

COc1ccc(-c2coc3cc(O)cc(O)c3c2=O)cc1
inactive: Potency [1] | Potency [2] | Potency [3] | Potency [4] | Potency [5] | Potency [6] | Potency [7] | Potency [8] | Potency [9] | Potency [10] | Potency [11] | Potency [12]

OC[C@H]1O[C@@H](n2cnc3c2NC=NC[C@@H]3O)C[C@H]1O
active: Potency [14] 23.5 µM | Potency [17] 11.8 µM
inactive: Potency [1] | Potency [2] | Potency [13] | Potency [5] | viability [15] 110% | Potency [16] | Potency [9] | Potency [10]

CCOC1OC(=O)C[C@H]1NC(=O)[C@@H]1CCCN1C(=O)[C@@H](NC(=O)c1ccc(N)c(Cl)c1)C(C)(C)C (some centres not stated)
inactive: Potency [1] | Potency [2] | Potency [4] | Potency [18] | Potency [5] | viability [15] 129% | Potency [19] | Potency [6] | Potency [17] | Potency [8] | Potency [10] | Potency [11] | Potency [12]

CC#CCn1c(N2CCC[C@@H](N)C2)nc2c1c(=O)n(Cc1nc(C)c3ccccc3n1)c(=O)n2C
active: Potency [4] 4.18 µM | Potency [18] 26.4 µM
inactive: Potency [1] | Potency [2] | Potency [3] | Potency [19] | Potency [8] | Potency [9] | Potency [11] | Potency [12]

COc1ccc(-c2oc3c(CC=C(C)C)c(OC4O[C@H](CO)[C@@H](O)[C@H](O)[C@@H]4O)cc(O)c3c(=O)c2OC2O[C@@H](C)[C@H](O)[C@@H](O)[C@@H]2O)cc1 (some centres not stated)
active: Potency [1] 20.9 µM | Potency [2] 20.9 µM | Potency [13] 13.2 µM | Potency [4] 23.5 µM | Potency [14] 13.2 µM | Potency [18] 20.9 µM | Potency [5] 26.4 µM | Potency [15] 20.9 µM | Potency [19] 23.5 µM | Potency [6] 18.7 µM | Potency [17] 23.5 µM | Potency [8] 16.6 µM | Potency [9] 20.9 µM | Potency [10] 23.5 µM | Potency [11] 23.5 µM | Potency [12] 16.6 µM

Cc1ccc(Nc2cc(-c3cccc(N4C(=O)c5ccccc5C4=O)c3)ncn2)cc1NS(C)(=O)=O
inactive: Potency [9]
active: Potency [1] 23.5 µM | Potency [2] 26.4 µM | Potency [13] 18.7 µM | Potency [18] 20.9 µM | Potency [5] 23.5 µM | Potency [20] 23.5 µM | Potency [19] 8.33 µM | Potency [6] 18.7 µM | Potency [7] 14.8 µM | Potency [16] 20.9 µM | Potency [17] 16.6 µM | Potency [8] 14.8 µM | Potency [10] 26.4 µM | Potency [11] 20.9 µM

CC1(C)CCC2=C(O1)c1ccccc1C(=O)C2=O
active: Potency [1] 23.5 µM | Potency [2] 20.9 µM | Potency [4] 13.2 µM | Potency [14] 3.32 µM | Potency [18] 18.7 µM | Potency [5] 20.9 µM | Potency [15] 20.9 µM | Potency [20] 20.9 µM | Potency [6] 26.4 µM | Potency [16] 20.9 µM | Potency [17] 20.9 µM | Potency [8] 20.9 µM | Potency [10] 16.6 µM | Potency [11] 26.4 µM

CN1C[C@H]2c3ccccc3Oc3ccc(Cl)cc3[C@@H]2C1
inactive: Potency [1] | Potency [2] | Potency [3] | Potency [20] | Potency [19] | Potency [6] | Potency [9] | Potency [10]
active: Potency [18] 13.2 µM | Potency [7] 4.18 µM | Potency [8] 11.8 µM

NC(CO)(CO)CCc1ccc(Sc2cccc(OCc3ccccc3)c2)cc1Cl
active: Potency [1] 10.5 µM | Potency [2] 20.9 µM | Potency [13] 10.5 µM | Potency [14] 11.8 µM | Potency [18] 20.9 µM | Potency [5] 6.62 µM | Potency [15] 26.4 µM | Potency [19] 20.9 µM | Potency [6] 16.6 µM | Potency [16] 16.6 µM | Potency [17] 13.2 µM | Potency [8] 14.8 µM | Potency [9] 23.5 µM | Potency [10] 23.5 µM | Potency [11] 7.43 µM | Potency [12] 11.8 µM

CO[C@H]1C[C@@H]2CC[C@@H](C)[C@@](O)(O2)C(=O)C(=O)N2CCCC[C@@H]2C(=O)O[C@H]([C@H](C)C[C@@H]2CC[C@H](OP(C)(C)=O)[C@H](OC)C2)CC(=O)[C@H](C)C=C(C)[C@@H](O)[C@@H](OC)C(=O)[C@H](C)C[C@H](C)C=CC=CC=C1C
inactive: Potency [1] | Potency [2] | Potency [3] | viability [15] 83.3% | Potency [20] | Potency [6] | Potency [16] | Potency [9] | Potency [10] | Potency [11] | Potency [12]
active: Potency [14] 14.8 µM

O=C(Nc1cc(Cl)cc2c1[nH]c1cnccc12)c1cccnc1
inactive: Potency [2] | Potency [5] | Potency [10] | Potency [11]
active: Potency [1] 1.87 µM | Potency [3] 16.6 µM | Potency [14] 14.8 µM | Potency [18] 16.6 µM | Potency [20] 20.9 µM | Potency [19] 2.64 µM | Potency [6] 5.26 µM | Potency [7] 7.43 µM

CN(C)Cc1ccc(-c2nc3cccc4c3n2CCNC4=O)cc1
active: Potency [1] 20.9 µM | Potency [2] 23.5 µM | Potency [13] 18.7 µM | Potency [14] 8.33 µM | Potency [18] 20.9 µM | Potency [19] 16.6 µM | Potency [6] 20.9 µM | Potency [7] 14.8 µM | Potency [17] 20.9 µM | Potency [8] 14.8 µM | Potency [11] 26.4 µM
